Legend:
Settings in all cases: concentration: 1 μM, replicates: in singlicate; n = 1
CHEK1 = system: CHEK1
CHEK2 = system: CHEK2
CIT = system: CIT
CLK1 = system: CLK1
CLK2 = system: CLK2
CLK3 = system: CLK3
CLK4 = system: CLK4
CSF1R-autoinhibited = system: CSF1R-autoinhibited
CSF1R = system: CSF1R
CSK = system: CSK
CSNK1A1L = system: CSNK1A1L
CSNK1A1 = system: CSNK1A1
CSNK1D = system: CSNK1D
CSNK1E = system: CSNK1E
CSNK1G1 = system: CSNK1G1
CSNK1G2 = system: CSNK1G2
CSNK1G3 = system: CSNK1G3
CSNK2A1 = system: CSNK2A1
CSNK2A2 = system: CSNK2A2
CTK = system: T1, CTK
T1 construct: gene MATK
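Further: KINOMEscan kinase panel screen.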

Row | Compound | %Inh (CHEK1) | %Inh (CHEK2) | %Inh (CIT) | %Inh (CLK1) | %Inh (CLK2) | %Inh (CLK3) | %Inh (CLK4) | %Inh (CSF1R-autoinhibited) | %Inh (CSF1R) | %Inh (CSK) | %Inh (CSNK1A1L) | %Inh (CSNK1A1) | %Inh (CSNK1D) | %Inh (CSNK1E) | %Inh (CSNK1G1) | %Inh (CSNK1G2) | %Inh (CSNK1G3) | %Inh (CSNK2A1) | %Inh (CSNK2A2) | %Inh (CTK)
1 | COc1ccc(S(=O)(=O)NC2CCN(c3cc(C)nc(Nc4cccc(C#N)c4)n3)CC2)cc1.O=C(O)C(F)(F)F [GSK1653539] | 0% | 14% | 0% | 20% | 0% | 56% | 3% | 0% | 1% | 0% | 0% | 0% | 19% | 54% | 12% | 0% | 30% | 0% | 4% | 0%
2 | COc1ccc(CNC(=O)NC2CCN(c3ccnc(Nc4ccc(OC)cc4)n3)C2)cc1 (stereo not shown) [GSK1379727] | 0% | 27% | 19% | 19% | 0% | 0% | 14% | 16% | 0% | 0% | 5% | 0% | 0% | 8% | 0% | 0% | 8% | 7% | 0% | 0%
3 | Nc1nccc(-c2c(-c3ccc(F)cc3)ncn2C2CCN(CC(F)(F)F)CC2)n1 [SB-236560] | 0% | 38% | 66% | 0% | 6% | 17% | 0% | 68% | 0% | 0% | 2% | 92.7% | 86% | 96.6% | 0% | 1% | 0% | 0% | 0% | 7%
4 | Cn1ccc2ncnc(Oc3ccc(NC(=O)Nc4ccncc4)c(Cl)c3)c21 | 0% | 20% | 18% | 0% | 0% | 0% | 21% | 0% | 0% | 0% | 0% | 0% | 0% | 0% | 0% | 0% | 0% | 0% | 0% | 0%
5 | CCn1cnc2c(N)ncnc21 [GW345098] | 12% | 0% | 6% | 30% | 18% | 69% | 1% | 0% | 0% | 0% | 14% | 28% | 21% | 55% | 9% | 0% | 16% | 12% | 19% | 51%
6 | Cc1nnc(-c2ccc3ncc(-c4ccc(S(C)=O)cc4)n3c2)o1 (stereo not shown) | 0% | 0% | 38% | 0% | 0% | 0% | 0% | 7% | 17% | 0% | 9% | 7% | 0% | 0% | 24% | 5% | 0% | 0% | 18% | 27%
7 | CC(=O)Nc1ccc(COc2ccc(Nc3ccnc4cc(-c5ccccn5)ccc34)cc2)cc1.Cl [GW440148] | 1% | 29% | 20% | 35% | 0% | 0% | 0% | 32% | 99.3% | 36% | 0% | 0% | 24% | 33% | 9% | 0% | 29% | 5% | 11% | 3%
8 | Cc1cccc(-c2nc(Nc3ccc4ncsc4c3)c3ccccc3n2)n1 [GW867588] | 0% | 7% | 13% | 1% | 9% | 0% | 0% | 4% | 0% | 3% | 0% | 0% | 0% | 6% | 0% | 0% | 0% | 0% | 18% | 0%
9 | O=C(Nc1n[nH]c2cc(-c3cccc(F)c3)ccc12)C1CC1 [SB-735464] | 0% | 0% | 20% | 12% | 9% | 22% | 7% | 0% | 2% | 2% | 10% | 0% | 0% | 0% | 0% | 0% | 0% | 3% | 24% | 49%
10 | O=C(NCCCN1CCOCC1)c1cccc(Nc2nccc(Nc3ccc(Oc4ccccc4)cc3)n2)c1 [GW663929] | 9% | 40% | 9% | 22% | 28% | 0% | 11% | 9% | 33% | 88% | 0% | 0% | 3% | 0% | 18% | 0% | 11% | 10% | 21% | 11%
11 | O=C(NCCNc1ccnc(Nc2ccc(F)cc2)n1)c1cc2ccccc2s1 [GSK1379874] | 2% | 0% | 22% | 29% | 0% | 26% | 37% | 8% | 0% | 0% | 9% | 0% | 0% | 37% | 0% | 0% | 21% | 7% | 19% | 52%

Source: article PMC5540273 (PLoS ONE, 2017)
